According to PubChem BioAssay (NCI):
Compounds without any hit were thinned out: in the full panel of roughly 83,000, 20% have a hit.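 Each cell line was grown in a 96-well plate and treated with one concentration of compound for 48 hours. Values below 10 were considered active.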 Unmarked numbers belong to inactive results. Active and inactive are the calls of the source.

Key:
Test in all cases: NCI-60 one-dose screen, 48 h (100 = growth as untreated, 0 = no growth, -100 = all killed)
Settings in all cases: 10 µM unless noted
T-47D breast = tested on: T-47D breast
BT-549 breast = tested on: BT-549 breast
MDA-MB-435 melanoma = tested on: MDA-MB-435 melanoma
MCF7 breast = tested on: MCF7 breast
HCT-116 colon = tested on: HCT-116 colon
HCC-2998 colon = tested on: HCC-2998 colon
KM12 colon = tested on: KM12 colon
MDA-MB-468 breast = tested on: MDA-MB-468 breast

| SMILES | growth (T-47D breast) | growth (BT-549 breast) | growth (MDA-MB-435 melanoma) | growth (MCF7 breast) | growth (HCT-116 colon) | growth (HCC-2998 colon) | growth (KM12 colon) | growth (MDA-MB-468 breast) |
| --- | --- | --- | --- | --- | --- | --- | --- | --- |
| CC1=C(C(=O)OC(C)C)C(c2cccc(O)c2)NC(=S)N1 (configuration not stated) | 93.7% | 127% | 104% | 90.6% | 102% | 105% | 106% | 92% |
| NS(=O)(=O)c1ccc(-n2cc(-c3cccc(NC(=O)c4cc(C(F)(F)F)cc(C(F)(F)F)c4)c3)nn2)cc1 | 60.3% | 98.7% | 87.8% | 59.6% | 46.7% | 65.3% | 21.9% | 55.1% |
| C=Cn1cc(C(=O)O)c(=O)c2cc(F)c(N3CCN(c4nccc(-c5nccs5)n4)CC3)cc21 | -1.23% (active) | -49.1% (active) | -38% (active) | 0.211% (active) | -33.8% (active) | -62.1% (active) | -15% (active) | -61.9% (active) |
| Nc1cc2ccccc2c(=O)n1NC(=O)c1ccc(I)cc1 | 101% | 108% | 100% | 93.2% | 98% | 114% | 103% | 98.9% |
| CCN(CC)c1ccnc(CNCCSC(c2ccccc2)(c2ccccc2)c2ccc(OC)cc2)c1 | -15.8% (active) | -25.4% (active) | -63.8% (active) | -50.8% (active) | -78.6% (active) | -80.5% (active) | -49.8% (active) | -64.1% (active) |
| CCOc1ccc(-c2c(C#N)c(-c3ccc(Cl)cc3)nc3n[nH]c(-c4ccc(Cl)cc4)c23)cc1OC | 25.1% | 67.6% | 56.8% | 26.2% | 31.4% | 53.4% | 30.2% | 50.5% |
| COc1cccc(-c2c(C#N)c(-c3ccc(Cl)cc3)nc3n[nH]c(-c4ccc(Cl)cc4)c23)c1 | 9.68% (active) | 44% | 46% | 36.2% | 20.6% | 56.6% | 32.5% | 61% |
| CC1(C)CC[C@]2(C(=O)O)CC[C@]3(C)C(=CCC4[C@@]5(C)C[C@@H](O)[C@@H]6OC(c7ccc(F)cc7)OC[C@@]6(C)C5CC[C@]43C)C2C1 (some centres not stated) | 33.3% | 26% | 48.9% | 12.8% | 8.81% (active) | 18.1% | 12.3% | 13.7% |
| Cc1ccccc1[C@H]1C(C(=O)c2ccc(Cl)cc2)C2(N[C@@H]1c1ccccc1)C(=O)Nc1ccc(Br)cc12 (some centres not stated) | 22.6% | 13.1% | 3.21% (active) | -6.57% (active) | -71.6% (active) | -22.1% (active) | 3.4% (active) | -26.1% (active) |
| O=C(O)c1ccc(-c2ccc(/C=N/NC(=O)c3[nH]c4ccc(Br)cc4c3-c3ccccc3)s2)cc1 | 16% | 8.87% (active) | 4.27% (active) | 7.47% (active) | 11.1% | -66% (active) | -14.8% (active) | 3.12% (active) |
| COc1ccc2cc([C@H](C)C(=O)N/N=C/c3ccc(Br)cc3)ccc2c1 | 90.3% | 104% | 103% | 90.7% | 103% | 107% | 105% | 100% |
| c1ccc(-c2csc(Nc3cccc(Nc4nc(-c5ccccc5)cs4)c3)n2)cc1 | 24% | 31.7% | 44.7% | 15.6% | 40% | 35.5% | 1.06% (active) | 39.2% |
| Clc1cccc(Cl)c1/C=C/c1cc(/C=C/c2ccc(Br)cc2)c2ccccc2n1 | 81.2% | 91.2% | 99.9% | 83.3% | 95.8% | 118% | 102% | 111% |
| O=c1cc(-c2ccccc2)oc2cc(OCCCC[P+](c3ccccc3)(c3ccccc3)c3ccccc3)cc(O)c12 | -62.5% (active) | -83% (active) | -67.5% (active) | -79.1% (active) | -58.1% (active) | -93.1% (active) | -85.2% (active) | -84.9% (active) |
| O=C(O)c1cccc(-c2ccc(/C=N/NC(=O)c3[nH]c4ccc(Br)cc4c3-c3ccccc3)o2)c1 | 55.3% | 34.7% | 43.9% | 53.1% | 66.2% | 84.8% | 79.3% | -12.6% (active) |
| CC(=O)Oc1ccccc1C(=O)[Se]CC(=O)Nc1cccc(C(F)(F)F)c1 | 56.5% | -91% (active) | -29.7% (active) | 3.36% (active) | -47.7% (active) | 60% | 25.3% | -88.8% (active) |
| C=C1CC[C@@H]2[C@]3(C)COC(c4cn(-c5ccccc5)nc4-c4cccc([N+](=O)[O-])c4)O[C@@H]3CC[C@@]2(C)[C@@H]1C/C=C1/C(=O)OC[C@H]1O (some centres not stated) | -42.4% (active) | -55.9% (active) | -26.4% (active) | 2.33% (active) | -13.7% (active) | -86% (active) | 7.66% (active) | -69.7% (active) |
| COc1cc(-c2cc(-c3cccc(OCC(=O)O)c3)[nH]c(=O)c2C#N)cc(OC)c1OC | 103% | 100% | 106% | 97.1% | 92.8% | 110% | 105% | 96.7% |
| Cc1ccc2c(N)c(C(=O)Nc3ccc(OC(F)(F)F)cc3)sc2n1 | 27.3% | 86.8% | 68.9% | 39.4% | 58.8% | 90.9% | 66.5% | 15.9% |
| COc1ccc(-c2cc(C(=O)NCc3ccccc3)nn2-c2ccc(S(C)(=O)=O)cc2)cc1OC | 91.1% | 104% | 105% | 95.2% | 102% | 117% | 102% | 100% |
| COc1ccc2c(c1)c(-c1cc3nc(-c4cn(C)c5ncc(Br)cc45)cc(N)n3n1)cn2C | -60.3% (active) | -78.5% (active) | -67.3% (active) |  | -100% (active) | -94.3% (active) | -61% (active) | -81.4% (active) |
| O=C1Nc2cc(Cl)ccc2/C1=C/c1cccc(OCc2ccccn2)c1 | 26% | -12.6% (active) | -39.9% (active) | 7.87% (active) |  | 28.9% | 19.4% | 1.49% (active) |
| O=C(NNc1ccccc1)n1c(=O)c2ccccc2c(=O)n1-c1ccccc1 | 87.9% | 90% | 97.8% | 88.3% | 79.2% | 108% | 93.3% | 99% |
| N#Cc1c(-c2ccc(Br)cc2)nc2n[nH]c(-c3ccc(Br)cc3)c2c1-c1ccc(C(F)(F)F)cc1 | 3.49% (active) | 11.3% | 3.09% (active) | 5.3% (active) |  | 21.8% | 10.9% | -4.16% (active) |
| COc1cc(-c2ccc(/C=N/NC(=O)c3[nH]c4ccc(Br)cc4c3-c3ccccc3)o2)cc(OC)c1OC | 85.7% | 95.4% | 90.3% | 70% | 76.7% | 110% | 82.3% | 88.6% |
| CSc1ccc(C(=O)Nc2ccc3nnn(/C(C#N)=C/c4ccccn4)c3c2)cc1 | -45.3% (active) | -67.9% (active) | -20.9% (active) | -79% (active) | -5.03% (active) | -76.3% (active) | -57.1% (active) | -69.1% (active) |
| O=C(/C=C/c1ccc(-c2ccccc2)cc1)c1nc2ccccc2n1Cc1ccc(Br)cc1 | 7.98% (active) | 41.7% | 61.9% | 21.3% | 24% | 62.6% | 74.3% | 49.6% |
| Cn1nc(C(F)(F)F)cc1-c1cc(Cl)c(COc2ccc(Cl)cc2)c(-c2ccc(Cl)c(C(F)(F)F)c2)c1O | 13.1% | -51.6% (active) | -34.4% (active) | -14.3% (active) | -62.2% (active) | -33.1% (active) | -19.1% (active) | -23.9% (active) |
| CCOC(=O)COc1c(OC)c(OC)cc2oc(-c3cccc(C(=O)Nc4ccc(Cl)cc4)c3)cc(=O)c12 | 47.5% | 21.2% | -11.8% (active) | 15.7% | 22.7% | 76% | 16.2% | 68% |
| C=C1CCC2C3(C)COC(c4cccs4)OC3CCC2(C)C1CC(Sc1ccccc1)C1=CCOC1=O (configuration not stated) | 82.3% | 25.8% | 87.2% | 38.2% | 32.4% | 81.5% | 89.2% | 90.5% |
